Experimental data as given in PubChem BioAssay (EPA / NIEHS).
Records with an inconclusive call do not appear. Active and inactive are the calls of the source. Rule for the calls: active = hit-call score of the fitted dose curve at least 0.9, where 1 is the maximum; inconclusive = response in the unintended direction; inactive = score below 0.9.

biological target: Peroxisome proliferator-activated receptor gamma (Homo sapiens) (UniProt P37231); experiment: ATG_PPARg_TRANS: Attagene TRANS-FACTORIAL HepG2 Assay for human Peroxisome Proliferator-activated Receptor-gamma (PPARg) (AID 2283007)
In short: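 HepG2 cells are transiently transfected with GAL4-UAS reporter units driven by chimeric NR-Gal4 fusions and dosed for 24 h. Reporter mRNA is quantified by RT-PCR, 6-FAM labelling, HpaI digestion and capillary electrophoresis. Induction is scored against DMSO.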

Peroxisome proliferator-activated receptor gamma (Homo sapiens), sequence (P37231 whole entry, looked up, the tested form may be a part): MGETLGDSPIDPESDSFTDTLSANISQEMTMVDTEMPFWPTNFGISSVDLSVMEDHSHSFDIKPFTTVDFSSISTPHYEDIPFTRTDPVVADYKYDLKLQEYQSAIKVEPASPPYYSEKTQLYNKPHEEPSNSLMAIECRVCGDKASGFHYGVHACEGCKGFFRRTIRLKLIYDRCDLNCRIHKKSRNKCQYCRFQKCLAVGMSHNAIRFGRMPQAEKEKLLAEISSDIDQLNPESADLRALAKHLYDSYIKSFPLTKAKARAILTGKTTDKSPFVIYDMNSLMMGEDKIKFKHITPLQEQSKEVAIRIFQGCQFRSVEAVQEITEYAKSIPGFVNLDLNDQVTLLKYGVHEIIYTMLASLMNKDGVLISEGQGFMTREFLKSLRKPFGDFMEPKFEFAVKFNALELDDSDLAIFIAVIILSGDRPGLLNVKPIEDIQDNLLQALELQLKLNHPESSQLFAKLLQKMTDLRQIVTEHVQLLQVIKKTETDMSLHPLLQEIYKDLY

Row | Structure (SMILES) | outcome | AC50
1 | CCOC(=O)CC(=O)C(F)(F)C(F)(F)F | inactive | –
2 | CC(O)C#CC(C)O (configuration not stated) | – | 41.1 µM (active)
3 | CCN(CC)c1ccc(C=O)c(O)c1 | – | 15.3 µM (active)
4 | FC(F)(F)C(F)(F)C(F)(F)CC1CO1 (configuration not stated) | inactive | –
5 | OCC(O)CC(F)(F)C(F)(F)C(F)(F)C(F)(F)F (configuration not stated) | inactive | –
6 | OC(O)C(F)(F)C(F)(F)F | inactive | –
7 | FC(F)(F)C(F)(F)C(F)(F)C(F)(F)C(F)(F)C(F)(F)CC[Si](Cl)(Cl)Cl | inactive | –
8 | Cc1cc(O)c(C(C)(C)C)cc1C(C)(C)C | inactive | –
9 | CCCCCCCCCCCCC[N+](C)(C)Cc1ccccc1 | inactive | –
10 | CCn1c2ccccc2c2ccccc21 | inactive | –
11 | C=CC(=O)OCC(F)(F)C(F)(F)C(F)(F)COC(=O)C=C | – | 2.69 µM (active)
12 | Cc1ccc(S(=O)(=O)C(I)I)cc1 | inactive | –
13 | COC(F)(C(F)F)C(F)(F)F (configuration not stated) | inactive | –
14 | CC1=CC2C3C=CC(C3)C2C1C (configuration not stated) | inactive | –
15 | CC(C)(C)C(=O)C1C(=O)c2ccccc2C1=O | – | 28 µM (active)
16 | O=S(=O)(O)CCC(F)(F)C(F)(F)C(F)(F)C(F)(F)F | inactive | –

Row | Structure (SMILES) | outcome | AC50
17 | O=S(=O)(OCC(F)(F)F)C(F)(F)C(F)(F)C(F)(F)C(F)(F)F | – | 107 µM (active)
18 | CCCCCCCC/C=C\CCCCCCCC(=O)N(C)CC(=O)O | – | 5.36 µM (active)
19 | O=C(O)C(F)(F)C(F)(F)C(F)(F)C(=O)O | – | 84.1 µM (active)
20 | OCC(F)(F)C(F)(F)C(F)(F)C(F)(F)C(F)(F)C(F)(F)CO | inactive | –
21 | O=C=Nc1cccc2c(N=C=O)cccc12 | inactive | –
22 | CC(C)(C)c1cc(CCC(=O)NCCCCCCNC(=O)CCc2cc(C(C)(C)C)c(O)c(C(C)(C)C)c2)cc(C(C)(C)C)c1O | inactive | –
23 | CCN(CC)c1ccc2c(c1)Oc1cc(N(CC)CC)ccc1C21OC(=O)c2ccccc21 | – | 17.6 µM (active)
24 | Nc1cccnc1N | inactive | –
25 | O=C(F)C1(F)C(F)(F)C(F)(F)C(F)(F)C(F)(F)C1(F)F | inactive | –
26 | Oc1ccc2c(c1)CCC2 | inactive | –
27 | O=C1C=CC(=O)N1c1ccccc1 | inactive | –
28 | OCCCC(F)(F)C(F)(F)C(F)(F)C(F)(F)C(F)(F)C(F)(F)C(F)(F)C(F)(F)F | inactive | –
29 | O=C(O)C(F)(F)C(F)(F)C(F)(F)OC(F)(F)F | inactive | –
30 | CCN=C1C=CC(=C(c2ccc(N(CC)CC)cc2)c2ccc(N(CC)CC)cc2)c2ccccc21 | inactive | –
31 | O=C(O)CCC(F)(F)C(F)(F)C(F)(F)F | inactive | –
32 | CCN(CC)c1ccc(C=O)cc1 | inactive | –
